In PubChem BioAssay AID2634 (National Center for Advancing Translational Sciences (NCATS), 2010) one finds outcome and inhibition data, which are given here for five compounds.

Inconclusive results are not listed. Active and inactive are the calls of the source.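 Rule for the calls: active = compounds whose potency, the dose giving half inhibition, is below 20 µM; inconclusive = compounds meeting neither the active nor the inactive rule; inactive = potency over 20 µM or below 50% inhibition when unfitted.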

Integrin alpha-IIb (Homo sapiens), sequence (P08514 whole entry, looked up): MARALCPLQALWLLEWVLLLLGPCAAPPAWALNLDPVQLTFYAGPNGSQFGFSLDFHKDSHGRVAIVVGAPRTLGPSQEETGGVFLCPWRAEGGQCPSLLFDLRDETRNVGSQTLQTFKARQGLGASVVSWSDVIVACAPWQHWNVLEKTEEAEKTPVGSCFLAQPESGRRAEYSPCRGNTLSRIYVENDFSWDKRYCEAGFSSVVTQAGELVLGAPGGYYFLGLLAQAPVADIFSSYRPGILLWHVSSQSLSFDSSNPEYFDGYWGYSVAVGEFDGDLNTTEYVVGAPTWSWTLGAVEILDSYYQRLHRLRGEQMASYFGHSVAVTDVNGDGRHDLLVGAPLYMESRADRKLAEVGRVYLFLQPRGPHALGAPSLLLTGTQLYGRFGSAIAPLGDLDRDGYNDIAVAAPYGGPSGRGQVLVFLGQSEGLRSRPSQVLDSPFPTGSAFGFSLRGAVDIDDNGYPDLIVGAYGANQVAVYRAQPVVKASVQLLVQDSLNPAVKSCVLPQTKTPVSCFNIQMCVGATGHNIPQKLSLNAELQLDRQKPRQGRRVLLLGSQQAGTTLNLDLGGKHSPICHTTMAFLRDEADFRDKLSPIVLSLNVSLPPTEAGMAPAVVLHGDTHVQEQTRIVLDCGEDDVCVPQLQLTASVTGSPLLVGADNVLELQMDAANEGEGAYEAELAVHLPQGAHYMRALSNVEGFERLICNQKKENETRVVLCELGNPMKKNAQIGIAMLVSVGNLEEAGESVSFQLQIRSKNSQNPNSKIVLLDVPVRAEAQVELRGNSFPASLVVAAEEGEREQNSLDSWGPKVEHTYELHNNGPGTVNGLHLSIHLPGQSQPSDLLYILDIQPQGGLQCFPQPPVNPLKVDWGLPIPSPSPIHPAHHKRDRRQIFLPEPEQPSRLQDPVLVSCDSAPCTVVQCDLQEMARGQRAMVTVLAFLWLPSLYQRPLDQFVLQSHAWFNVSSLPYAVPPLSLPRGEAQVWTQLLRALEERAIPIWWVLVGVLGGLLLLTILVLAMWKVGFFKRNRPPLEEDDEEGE

The test deals with Integrin alpha-IIb (Homo sapiens) (UniProt P08514). The test can be described thus: Platelet Adhesion Secondary Assay for Inhibitors of Platelet Integrin alphallb-beta3. The note with it: human platelet adhesion to fibrinogen, calcein fluorescence; at 30 µM, stronger effect = higher value unless noted. An excerpt:
NIH Molecular Libraries Probe Production Network [MLPCN] NIH Chemical Genomics Center [NCGC] MLPCN Grant: 1 R03 MH083257-01 Assay Provider: Barry Coller, Rockefeller University NCGC Assay Overview: The alphaIIbbeta3 receptor plays a vital role in hemostasis and thrombosis, where receptor deficiency causes the hemorrhagic disorder, Glanzmann thrombasthenia, and uncontrolled receptor activation causes thrombosis and blood vessel occlusion. Small molecule inhibitors of alphaIIbbeta3, tirofiban and eptifibatide, have undesirable side effects thought to arise from conformational changes in alphaIIbbeta3. These changes transiently activate the receptor to cause spontaneous platelet aggregation and thrombus formation. […] This secondary assay measures the binding of human plates to fibrinogen, an extracellular matrix protein (Blue et al., 2008). Platelets were loaded with a fluorescent dye, calcein, and added to fibrinogen-coated plates. Following incubation, unbound platelets were removed by washing and bound platelets were detected by measuring fluorescence intensity. Inhibitors of alphaIIbbeta3 block platelet binding to fibrinogen and result in a decrease in fluorescence intensity.
NCGC Assay Protocol Summary: Human fibrinogen (50 ug/mL) in Tris/saline (100 mM NaCl, 50 mM Tris/HCl, pH 7.4; American Diagnostica, Stamford, CT) was added to black, clear-bottom, untreated polystyrene, nonsterile 384-well microtiter plate wells (Corning no. 3711; Acton, MA) using a peristaltic microplate dispenser (WellMate; Matrix, Hudson, NH). After incubating at 22 C for 1 hour, plates were washed 4 times with Tris/saline using an automated plate washer (ELX405; Bio-Tek, Winooski, VT), and wells were then blocked with HBMT (138 mM NaCl, 12 mM NaHCO3, 10 mM HEPES, 2.7 mM KCl, 0.4 mM NaH2PO4, 0.1% glucose, 0.35% BSA, pH 7.4) for at least 1 hour. After 2 additional washes, 15 uL HBMT was allowed to remain in each well. Compounds were added to the wells with a liquid handling robot (MiniTrak V; PerkinElmer, Wellesley, MA) using a pin tool (VP Scientific, San Diego, CA) that added 0.1 uL compound in DMSO. Fifteen microliters 5E11/L calcein-labeled platelets were then added (2.5E11/L final concentration). After 1 hour of adhesion, wells were washed 4 times with HBMT-CaCl2/MgCl2 and the plates were read by an Envision (Perkin Elmer) to detect calcein fluorescence (490 nm excitation and 515 nm emission). Positive controls consisted of wells containing platelets without compounds. Negative controls were wells containing platelets and known inhibitors of alphaIIbbeta3, including mAbs 7E3 and 10E5, and EDTA. Reference Blue R, Murcia M, Karan C, Jirouskova M, and Coller BS. Application of high-throughput screening to identify a novel alphaIIb-specific small- molecule inhibitor of alphaIIbbeta3-mediated platelet interaction with fibrinogen. Blood. 2008, 111(3):1248-56
Regarding `CCc1nn2c(=O)c(C)c(N3CCNCC3)nc2s1`, the outcome was inactive and the inhibition was 55% [inhibition, at 100 µM, stronger effect = higher value].

`CCc1nn2c(=O)c(F)c(N3CCNCC3)nc2s1`: the result was inactive and the inhibition was 41% [inhibition, at 100 µM, stronger effect = higher value].

For the compound `Cc1nn2c(=O)cc(N3CCNCC3)nc2s1`, the inhibition is 20% (inactive).

`CCc1nn2c(=O)cc(N3CCNCC3)nc2s1`: the inhibition was 35% (inactive).

Regarding `CCc1nn2c(=O)cc(N3CCN(C)CC3)nc2s1`, the inhibition is 23% (inactive).

The term inhibition denotes the percentage by which the read-out fell short of the control.
